Measurements taken from the supplement of paper PMC10849652.
Targets with a hit are over-represented here; the source holds about 7,900 in all. About 0.6% of all pairs of compound and target were hits. Unmarked numbers belong to inactive results.

Experiments:
Assay in all cases: log2 fold change, soluble protein after heating vs DMSO (PISA); higher = thermal stabilisation; K562 cells, 10 uM, 30 min; active = over 0.2 and 3.5 SD of the protein, either way, in both replicates (recomputed)
bafetinib = compound: Cc1ccc(NC(=O)c2ccc(CN3CC[C@H](N(C)C)C3)c(C(F)(F)F)c2)cc1Nc1nccc(-c2cncnc2)n1 [bafetinib]
Summary of the method: (§1)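 K562 cells (2×10^6 cells/mL) were treated with 10 μM compound for 30 min, and aliquots were heated for 3 min over 48°C-58°C. Pooled aliquots were extracted in PBS with 0.5% NP-40 at 4°C, and the supernatant after 21,000xg for 90 min was measured by TMTpro 16plex LC-MS/MS with channel sums equalised. Reported thermal stability, relative to control samples and from duplicates, is a log2 fold change.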

[1] = compound: Cc1cccc(CC(=O)N2CCc3c2ccc(-c2cn(C)c4ncnc(N)c24)c3F)n1
Summary of the method: as §1

nilotinib = compound: Cc1cn(-c2cc(NC(=O)c3ccc(C)c(Nc4nccc(-c5cccnc5)n4)c3)cc(C(F)(F)F)c2)cn1 [nilotinib]
Summary of the method: as §1

[2] = compound: Cc1nc(Nc2n[nH]c3c2CN(C(=O)N[C@H](CN(C)C)c2ccccc2)C3(C)C)c2sccc2n1
Summary of the method: as §1

dasatinib = compound: Cc1nc(Nc2ncc(C(=O)Nc3c(C)cccc3Cl)s2)cc(N2CCN(CCO)CC2)n1 [dasatinib]
Summary of the method: as §1

[3] = compound: Cc1ncc(-c2ccnc(Nc3ccc(S(C)(=O)=O)cc3)n2)n1C(C)C
Summary of the method: as §1

[4] = compound: Cn1cc(-c2ccc3c(c2)CCN3C(=O)Cc2cccc(C(F)(F)F)c2)c2c(N)ncnc21
Summary of the method: as §1

[5] = compound: Cn1cc(-c2ccc3nnc(C(F)(F)c4ccc5ncccc5c4)n3n2)cn1
Summary of the method: as §1

tipifarnib = compound: Cn1cncc1[C@@](N)(c1ccc(Cl)cc1)c1ccc2c(c1)c(-c1cccc(Cl)c1)cc(=O)n2C [tipifarnib]
Summary of the method: as §1

mubritinib = compound: FC(F)(F)c1ccc(/C=C/c2nc(COc3ccc(CCCCn4ccnn4)cc3)co2)cc1 [mubritinib]
Summary of the method: as §1

Chain of UniProt O00468 (O00468 whole entry, looked up): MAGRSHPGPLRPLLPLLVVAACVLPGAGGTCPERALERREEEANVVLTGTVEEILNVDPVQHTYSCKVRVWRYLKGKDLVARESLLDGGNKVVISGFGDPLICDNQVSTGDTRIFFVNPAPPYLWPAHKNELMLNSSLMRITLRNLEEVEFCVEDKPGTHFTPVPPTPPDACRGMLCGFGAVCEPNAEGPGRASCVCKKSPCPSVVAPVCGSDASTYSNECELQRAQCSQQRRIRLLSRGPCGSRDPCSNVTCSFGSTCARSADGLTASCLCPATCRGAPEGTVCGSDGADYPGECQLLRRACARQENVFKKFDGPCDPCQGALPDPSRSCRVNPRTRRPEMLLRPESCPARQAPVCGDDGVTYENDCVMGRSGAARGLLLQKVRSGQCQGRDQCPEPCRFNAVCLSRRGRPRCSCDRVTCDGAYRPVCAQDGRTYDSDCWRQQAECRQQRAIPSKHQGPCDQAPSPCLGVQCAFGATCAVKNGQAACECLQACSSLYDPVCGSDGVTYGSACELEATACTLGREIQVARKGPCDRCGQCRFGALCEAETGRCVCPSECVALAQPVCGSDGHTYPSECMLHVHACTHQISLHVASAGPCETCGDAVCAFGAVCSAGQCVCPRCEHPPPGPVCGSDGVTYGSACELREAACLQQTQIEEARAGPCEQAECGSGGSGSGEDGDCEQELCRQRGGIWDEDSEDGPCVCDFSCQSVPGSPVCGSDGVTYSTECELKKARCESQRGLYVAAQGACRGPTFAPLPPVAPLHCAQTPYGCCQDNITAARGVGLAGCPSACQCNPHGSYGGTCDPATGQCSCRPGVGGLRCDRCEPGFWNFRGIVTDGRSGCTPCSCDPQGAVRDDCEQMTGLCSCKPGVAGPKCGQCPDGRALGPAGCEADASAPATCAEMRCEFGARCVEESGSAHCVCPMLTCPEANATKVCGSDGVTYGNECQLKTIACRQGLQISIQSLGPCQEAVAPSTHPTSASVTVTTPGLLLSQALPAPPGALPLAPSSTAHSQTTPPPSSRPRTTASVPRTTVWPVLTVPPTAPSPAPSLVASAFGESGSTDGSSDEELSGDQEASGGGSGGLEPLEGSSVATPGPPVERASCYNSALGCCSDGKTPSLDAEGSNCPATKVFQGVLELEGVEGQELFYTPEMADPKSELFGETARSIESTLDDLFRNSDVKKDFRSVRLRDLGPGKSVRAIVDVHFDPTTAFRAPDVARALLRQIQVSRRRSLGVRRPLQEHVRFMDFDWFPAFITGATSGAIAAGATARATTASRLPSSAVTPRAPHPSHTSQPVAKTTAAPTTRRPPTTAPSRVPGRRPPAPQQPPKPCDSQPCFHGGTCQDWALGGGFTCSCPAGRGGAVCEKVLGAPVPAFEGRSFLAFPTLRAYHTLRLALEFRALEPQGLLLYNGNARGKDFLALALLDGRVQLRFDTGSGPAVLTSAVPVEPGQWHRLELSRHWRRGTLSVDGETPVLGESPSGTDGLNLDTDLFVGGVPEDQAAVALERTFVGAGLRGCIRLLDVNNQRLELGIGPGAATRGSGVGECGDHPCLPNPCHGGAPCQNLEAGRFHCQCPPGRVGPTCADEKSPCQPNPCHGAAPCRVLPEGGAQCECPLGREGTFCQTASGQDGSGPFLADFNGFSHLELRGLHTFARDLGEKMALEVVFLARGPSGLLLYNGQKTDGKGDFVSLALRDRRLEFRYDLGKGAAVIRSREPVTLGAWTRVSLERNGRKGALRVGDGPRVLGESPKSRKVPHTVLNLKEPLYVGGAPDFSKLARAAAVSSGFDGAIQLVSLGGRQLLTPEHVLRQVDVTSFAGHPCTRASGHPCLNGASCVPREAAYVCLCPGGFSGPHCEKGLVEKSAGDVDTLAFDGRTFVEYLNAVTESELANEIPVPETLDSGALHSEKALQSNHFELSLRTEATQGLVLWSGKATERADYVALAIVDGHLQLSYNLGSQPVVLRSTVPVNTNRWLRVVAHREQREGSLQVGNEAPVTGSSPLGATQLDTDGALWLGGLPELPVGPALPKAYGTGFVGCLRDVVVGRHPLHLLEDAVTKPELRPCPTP
Chain of UniProt P98196 (P98196 whole entry, looked up): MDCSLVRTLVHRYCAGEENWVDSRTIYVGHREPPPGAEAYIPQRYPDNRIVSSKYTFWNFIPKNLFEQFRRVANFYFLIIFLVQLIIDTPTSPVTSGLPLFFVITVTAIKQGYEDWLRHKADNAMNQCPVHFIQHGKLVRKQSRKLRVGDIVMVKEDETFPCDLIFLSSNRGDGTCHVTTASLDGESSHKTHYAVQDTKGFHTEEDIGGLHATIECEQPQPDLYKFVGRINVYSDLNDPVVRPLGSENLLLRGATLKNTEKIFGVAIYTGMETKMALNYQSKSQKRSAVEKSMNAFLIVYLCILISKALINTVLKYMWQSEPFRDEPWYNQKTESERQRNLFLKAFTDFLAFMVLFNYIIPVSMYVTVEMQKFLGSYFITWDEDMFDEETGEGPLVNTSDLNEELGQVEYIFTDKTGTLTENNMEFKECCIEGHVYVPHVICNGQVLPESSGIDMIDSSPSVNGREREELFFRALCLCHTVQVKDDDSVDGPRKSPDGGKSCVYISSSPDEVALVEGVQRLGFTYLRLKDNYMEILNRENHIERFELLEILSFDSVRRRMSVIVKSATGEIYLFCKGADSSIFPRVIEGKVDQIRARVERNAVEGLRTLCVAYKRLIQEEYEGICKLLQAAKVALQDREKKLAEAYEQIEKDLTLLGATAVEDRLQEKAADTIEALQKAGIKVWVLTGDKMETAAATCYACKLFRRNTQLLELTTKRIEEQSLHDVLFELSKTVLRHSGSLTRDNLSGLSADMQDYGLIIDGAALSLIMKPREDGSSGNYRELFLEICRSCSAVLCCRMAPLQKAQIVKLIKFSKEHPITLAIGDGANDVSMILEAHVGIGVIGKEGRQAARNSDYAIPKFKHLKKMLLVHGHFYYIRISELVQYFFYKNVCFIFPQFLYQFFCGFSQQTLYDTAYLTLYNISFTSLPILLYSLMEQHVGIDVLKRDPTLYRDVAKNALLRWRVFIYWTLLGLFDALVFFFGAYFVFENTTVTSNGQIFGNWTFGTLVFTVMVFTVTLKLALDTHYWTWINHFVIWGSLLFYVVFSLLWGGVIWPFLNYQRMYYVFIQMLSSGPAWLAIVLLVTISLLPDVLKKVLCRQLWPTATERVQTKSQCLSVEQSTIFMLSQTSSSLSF
Chain of UniProt Q9NYF8 (Q9NYF8 whole entry, looked up): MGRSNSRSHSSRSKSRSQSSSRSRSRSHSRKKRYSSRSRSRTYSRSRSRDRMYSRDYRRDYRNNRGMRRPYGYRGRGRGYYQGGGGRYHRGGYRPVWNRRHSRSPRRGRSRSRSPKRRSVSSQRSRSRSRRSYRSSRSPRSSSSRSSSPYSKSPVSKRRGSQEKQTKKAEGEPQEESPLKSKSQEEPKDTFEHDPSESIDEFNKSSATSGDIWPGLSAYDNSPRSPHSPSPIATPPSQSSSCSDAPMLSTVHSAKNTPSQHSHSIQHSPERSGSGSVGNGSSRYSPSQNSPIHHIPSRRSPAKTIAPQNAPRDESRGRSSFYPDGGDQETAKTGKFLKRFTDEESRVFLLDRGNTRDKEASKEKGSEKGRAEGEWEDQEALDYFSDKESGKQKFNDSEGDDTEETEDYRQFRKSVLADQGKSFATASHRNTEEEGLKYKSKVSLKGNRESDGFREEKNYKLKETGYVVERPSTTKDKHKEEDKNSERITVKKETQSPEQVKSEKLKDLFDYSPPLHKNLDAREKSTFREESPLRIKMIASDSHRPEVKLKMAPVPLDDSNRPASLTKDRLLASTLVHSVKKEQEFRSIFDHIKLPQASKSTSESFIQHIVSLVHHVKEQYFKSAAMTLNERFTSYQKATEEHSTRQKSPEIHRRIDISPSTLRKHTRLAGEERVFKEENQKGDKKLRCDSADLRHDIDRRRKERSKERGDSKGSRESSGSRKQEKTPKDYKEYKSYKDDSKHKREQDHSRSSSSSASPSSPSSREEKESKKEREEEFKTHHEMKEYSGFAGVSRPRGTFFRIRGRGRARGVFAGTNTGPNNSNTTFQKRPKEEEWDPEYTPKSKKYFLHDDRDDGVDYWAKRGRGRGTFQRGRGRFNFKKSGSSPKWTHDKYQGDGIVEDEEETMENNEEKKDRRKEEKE
Chain of UniProt Q9UKV5 (Q9UKV5 whole entry, looked up): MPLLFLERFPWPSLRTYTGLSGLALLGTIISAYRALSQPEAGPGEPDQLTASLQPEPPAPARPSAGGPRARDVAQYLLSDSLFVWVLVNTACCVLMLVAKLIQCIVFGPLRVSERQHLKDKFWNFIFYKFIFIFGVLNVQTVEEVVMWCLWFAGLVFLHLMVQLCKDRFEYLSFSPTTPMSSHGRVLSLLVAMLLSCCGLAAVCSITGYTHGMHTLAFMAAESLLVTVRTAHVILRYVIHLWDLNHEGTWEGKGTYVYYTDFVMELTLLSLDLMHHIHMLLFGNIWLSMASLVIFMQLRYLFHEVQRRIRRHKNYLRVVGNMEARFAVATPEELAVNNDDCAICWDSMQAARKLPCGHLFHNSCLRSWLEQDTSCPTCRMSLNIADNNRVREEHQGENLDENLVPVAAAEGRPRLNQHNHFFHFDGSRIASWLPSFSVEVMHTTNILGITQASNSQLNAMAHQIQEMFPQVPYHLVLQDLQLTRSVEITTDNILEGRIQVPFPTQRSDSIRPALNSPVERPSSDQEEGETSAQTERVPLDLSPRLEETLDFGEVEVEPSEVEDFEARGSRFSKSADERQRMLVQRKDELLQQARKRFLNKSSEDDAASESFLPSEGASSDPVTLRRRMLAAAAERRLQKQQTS
Chain of UniProt Q9NX38 (Q9NX38 whole entry, looked up): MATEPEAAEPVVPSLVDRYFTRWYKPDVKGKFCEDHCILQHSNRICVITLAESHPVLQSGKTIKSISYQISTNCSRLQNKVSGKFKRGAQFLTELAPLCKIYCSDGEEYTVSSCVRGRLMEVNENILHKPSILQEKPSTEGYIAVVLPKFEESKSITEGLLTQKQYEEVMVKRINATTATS
Chain of UniProt O00244 (O00244 whole entry, looked up): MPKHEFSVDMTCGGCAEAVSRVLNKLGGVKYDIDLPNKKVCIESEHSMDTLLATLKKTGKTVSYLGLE

Target | log2 fold change (bafetinib) | log2 fold change [1] | log2 fold change (nilotinib) | log2 fold change [2] | log2 fold change (dasatinib) | log2 fold change [3] | log2 fold change [4] | log2 fold change [5] | log2 fold change (tipifarnib) | log2 fold change (mubritinib)
ARL1 (UniProt P40616) | 0.114 | 0.205 | -0.174 | -0.017 | -0.131 | 0.096 | 0.055 | 0.019 | -0.123 | -0.046
ATP6V0A1 isoform 3 (UniProt Q93050) | -0.12 | 0.153 | -0.026 | -0.029 | 0.018 | -0.079 | -0.097 | -0.098 | 0.038 | -0.026
AGRN (UniProt O00468) | 0.006 | 0.001 | -0.034 | -0.035 | 0.355 | -0.086 | 0.03 | 0.162 | 0.165 | -0.079
ATAD3B (UniProt Q5T9A4) | -0.014 | 0.018 | -0.072 | -0.039 | -0.099 | 0.027 | -0.103 | -0.186 | 0.03 | -0.37
ARPP19 (UniProt P56211) | -0.057 | 0.005 | 0.02 | -0.041 | 0.045 | -0.004 | 0.033 | -0.022 | -0.055 | 0.002
AGPAT3 isoform 3 (UniProt Q9NRZ7) | -0.057 | 0.04 | -0.012 | 0.004 | -0.092 | -0.007 | 0.033 | 0.018 | -0.025 | 0.062
ATP11A (UniProt P98196) | -0.028 | -0.002 | 0.113 | -0.012 | -0.01 | 0.029 | -0.006 | 0.01 | 0.051 | 0.056
AMFR (UniProt Q9UKV5) | -0.095 | 0.099 | -0.051 | -0.016 | -0.094 | 0.049 | 0.029 | -0.06 | 0.05 | -0.018
BCAP29 isoform 2 (UniProt Q9UHQ4) | -0.159 | -0.027 | -0.002 | 0.035 | 0.154 | -0.018 | 0 | 0.04 | 0.058 | 0.02
ACSL5 isoform 3 (UniProt Q9ULC5) | -0.271 (active) | -0.01 | -0.055 | -0.06 | 0.062 | 0.012 | 0.066 | 0.007 | 0.043 | -0.018
ACO2 (UniProt Q99798) | 0.021 | -0.025 | -0.02 | 0.013 | -0.118 | -0.013 | 0.043 | -0.016 | -0.064 | -0.522 (active)
ACTR1B (UniProt P42025) | -0.062 | -0.221 | 0.034 | -0.011 | 0.034 | 0.083 | -0.011 | 0.003 | 0.077 | -0.001
BUB1B isoform 3 (UniProt O60566) | 0.03 | 0.107 | -0.089 | -0.142 | -0.13 | 0.02 | 0 | 0.017 | -0.114 | 0.012
BCLAF1 (UniProt Q9NYF8) | -0.028 | 0.059 | 0.02 | -0.609 (active) | 0.081 | -0.14 | -0.018 | -0.065 | -0.005 | 0.031
BOP1 (UniProt Q14137) | 0.031 | -0.083 | -0.028 | -0.159 | 0.02 | -0.122 | -0.038 | -0.087 | 0.114 | -0.114
AGPAT1 (UniProt Q99943) | -0.036 | 0.012 | -0.035 | 0.016 | -0.033 | -0.063 | 0.033 | -0.006 | 0.027 | 0.014
ATR (UniProt Q13535) | -0.036 | -0.028 | -0.07 | 0.036 | -0.123 | -0.054 | 0.012 | 0.039 | -0.022 | -0.013
ABITRAM (UniProt Q9NX38) | 0.016 | 0.116 | -0.327 | -0.146 | -0.316 | -0.442 (active) | -0.004 | 0.026 | -0.031 | 0.046
APOB (UniProt P04114) | -0.316 | 0.032 | -0.132 | 0.013 | -0.213 | 0.051 | 0.071 | -0.021 | -0.203 | 0.011
ATP13A2 (UniProt Q9NQ11) | -0.002 | 0.001 | 0.01 | 0.014 | -0.007 | 0.018 | 0.045 | 0.069 | 0.06 | 0.108
ADD3 (UniProt Q9UEY8) | 0.008 | -0.008 | 0.031 | -0.004 | 0.072 | -0.096 | 0.028 | -0.016 | 0.009 | 0.038
ATOX1 (UniProt O00244) | -0.02 | 0.043 | 0.047 | 0.036 | 0.161 | -0.009 | 0.174 | -0.084 | -0.404 (active) | 0.004
ARFRP1 (UniProt Q13795) | 0.025 | 0.327 (active) | -0.061 | -0.014 | -0.017 | 0.112 | 0.11 | -0.003 | -0.069 | -0.019
APH1A (UniProt Q96BI3) | 0.132 | -0.06 | -0.037 | -0.04 | -0.039 | 0.028 | 0.036 | – | -0.06 | 0.05
ACSF3 (UniProt Q4G176) | -0.13 | -0.105 | 0.084 | 0.135 | -0.073 | 0.022 | -0.278 | -0.02 | 0.062 | -0.433 (active)
ATF1 (UniProt P18846) | -0.12 | 0.018 | 0.035 | -0.09 | – | 0.064 | -0.006 | – | 0.06 | 0.057
BTAF1 (UniProt O14981) | -0.158 | 0.025 | -0.004 | -0.059 | -0.131 | 0.035 | 0.04 | -0.003 | -0.034 | -0.022
ANKZF1 (UniProt Q9H8Y5) | 0.104 | -0.047 | -0.151 | -0.29 | -0.04 | 0.018 | -0.005 | -0.126 | 0.026 | -0.074
ARHGAP25 isoform 4 (UniProt P42331) | -0.035 | -0.089 | 0.28 | -0.276 | -0.421 | 0.078 | -0.009 | – | – | 0.266
ACSL1 (UniProt P33121) | -0.178 | -0.004 | -0.003 | -0.07 | -0.076 | -0.013 | 0.027 | 0.024 | -0.015 | -0.009
